Results reported in article PMC7862700, “An all-to-all approach to the identification of sequence-specific readers for epigenetic DNA modifications on cytosine”.

Key:
Test in all cases: DAPPL (digital affinity profiling via proximity ligation, sequencing); 10 mM Tris-HCl pH 7.5, 50 mM NaCl, 1 mM DTT, 4% glycerol, room temperature, 30 min; GST-TFs on glutathione beads, 16-mer random dsDNA library, 0.1% formaldehyde crosslink after washing; high values mean tight binding
Conditions in all cases: protein: recombinant; tags: N-terminal GST; dsDNA, one strand shown
FLI1 = biological target: T1, FLI1 (Homo sapiens, UniProt Q01543 1-452)
T1 sequence: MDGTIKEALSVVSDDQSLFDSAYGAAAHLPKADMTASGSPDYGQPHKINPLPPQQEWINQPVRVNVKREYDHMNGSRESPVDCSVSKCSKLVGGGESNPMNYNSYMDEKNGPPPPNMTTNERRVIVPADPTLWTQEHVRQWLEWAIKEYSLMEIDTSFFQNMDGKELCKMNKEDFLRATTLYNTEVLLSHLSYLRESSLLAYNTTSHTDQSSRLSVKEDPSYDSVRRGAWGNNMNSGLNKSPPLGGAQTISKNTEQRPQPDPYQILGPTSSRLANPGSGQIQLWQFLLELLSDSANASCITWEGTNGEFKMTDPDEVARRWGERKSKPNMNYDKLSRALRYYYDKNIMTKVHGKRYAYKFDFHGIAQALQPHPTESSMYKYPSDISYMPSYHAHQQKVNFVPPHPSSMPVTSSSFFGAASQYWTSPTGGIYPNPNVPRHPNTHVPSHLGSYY
Outline: (§1)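 Human transcription factors were made in yeast as GST fusions, captured on glutathione beads and barcoded with DNA. With a tag-only sample included, the pool was incubated with 200 nmole of a random double-stranded 16-mer DNA library in Tris/NaCl/DTT/glycerol buffer at room temperature for 30 min, then crosslinked with 0.1% formaldehyde after washing, ligated by proximity, amplified and sequenced. For binding signal, each hexamer's read frequency for a factor is divided by its frequency for the tag-only sample.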

ELK1 = biological target: T2, ELK1 (Homo sapiens, UniProt P19419 1-428)
T2 sequence: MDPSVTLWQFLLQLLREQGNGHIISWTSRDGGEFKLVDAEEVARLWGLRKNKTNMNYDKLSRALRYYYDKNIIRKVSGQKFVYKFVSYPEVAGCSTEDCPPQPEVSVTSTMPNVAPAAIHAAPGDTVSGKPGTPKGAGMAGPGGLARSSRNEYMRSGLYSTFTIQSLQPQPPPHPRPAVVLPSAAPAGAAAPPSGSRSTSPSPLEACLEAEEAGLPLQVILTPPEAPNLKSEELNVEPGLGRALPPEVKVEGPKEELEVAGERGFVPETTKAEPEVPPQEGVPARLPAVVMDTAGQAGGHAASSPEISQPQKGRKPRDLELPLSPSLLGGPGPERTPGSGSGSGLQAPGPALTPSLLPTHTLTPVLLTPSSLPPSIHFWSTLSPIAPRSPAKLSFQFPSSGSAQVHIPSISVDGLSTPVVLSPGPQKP
Outline: as §1

GABPA = biological target: T3, GABPA (Homo sapiens, UniProt Q06546 1-454)
T3 sequence: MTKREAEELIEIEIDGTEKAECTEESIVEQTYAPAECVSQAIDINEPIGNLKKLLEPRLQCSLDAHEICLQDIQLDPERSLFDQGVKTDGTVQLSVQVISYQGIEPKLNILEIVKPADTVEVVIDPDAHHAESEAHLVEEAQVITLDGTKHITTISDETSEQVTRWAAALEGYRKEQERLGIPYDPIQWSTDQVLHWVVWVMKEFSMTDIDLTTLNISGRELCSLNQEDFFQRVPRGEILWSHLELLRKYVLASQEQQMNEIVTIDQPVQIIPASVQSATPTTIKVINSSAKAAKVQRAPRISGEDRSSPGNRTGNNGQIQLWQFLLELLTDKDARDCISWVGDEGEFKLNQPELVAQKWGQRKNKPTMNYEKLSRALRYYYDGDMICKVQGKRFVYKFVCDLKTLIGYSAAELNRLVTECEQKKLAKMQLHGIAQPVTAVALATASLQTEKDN
Outline: as §1

ERG = biological target: T4, ERG (Homo sapiens, UniProt P11308 1-479)
T4 sequence: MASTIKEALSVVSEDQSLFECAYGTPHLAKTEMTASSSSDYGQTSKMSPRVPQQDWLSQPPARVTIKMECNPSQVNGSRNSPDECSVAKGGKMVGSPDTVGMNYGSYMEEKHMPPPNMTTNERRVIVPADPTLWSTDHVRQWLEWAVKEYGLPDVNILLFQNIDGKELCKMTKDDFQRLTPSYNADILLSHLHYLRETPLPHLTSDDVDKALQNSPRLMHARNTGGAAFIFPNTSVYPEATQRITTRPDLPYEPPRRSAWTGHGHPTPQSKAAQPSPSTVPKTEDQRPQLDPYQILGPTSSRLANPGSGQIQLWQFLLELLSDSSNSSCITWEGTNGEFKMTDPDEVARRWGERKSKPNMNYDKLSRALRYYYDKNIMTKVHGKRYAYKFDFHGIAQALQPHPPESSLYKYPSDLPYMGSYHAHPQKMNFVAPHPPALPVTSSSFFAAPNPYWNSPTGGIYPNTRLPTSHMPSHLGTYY
Outline: as §1

ELF1 = ELF1 (Homo sapiens, UniProt P32519 1-619)
Outline: as §1

EHF = biological target: T5, EHF (Homo sapiens, UniProt Q9NZC4 1-300)
T5 sequence: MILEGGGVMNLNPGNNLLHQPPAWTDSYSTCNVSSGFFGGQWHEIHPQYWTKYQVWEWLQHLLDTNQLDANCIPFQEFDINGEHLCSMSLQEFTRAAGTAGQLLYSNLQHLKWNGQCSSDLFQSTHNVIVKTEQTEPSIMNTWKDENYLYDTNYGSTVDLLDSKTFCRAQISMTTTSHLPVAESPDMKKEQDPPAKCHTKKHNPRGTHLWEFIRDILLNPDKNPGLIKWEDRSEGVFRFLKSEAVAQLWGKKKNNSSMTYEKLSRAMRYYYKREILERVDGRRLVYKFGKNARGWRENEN
Outline: as §1

SPI1 = SPI1 (Homo sapiens, UniProt P17947 1-270)
Outline: as §1

ELK3 = biological target: T6, ELK3 (Homo sapiens, UniProt P41970 1-407)
T6 sequence: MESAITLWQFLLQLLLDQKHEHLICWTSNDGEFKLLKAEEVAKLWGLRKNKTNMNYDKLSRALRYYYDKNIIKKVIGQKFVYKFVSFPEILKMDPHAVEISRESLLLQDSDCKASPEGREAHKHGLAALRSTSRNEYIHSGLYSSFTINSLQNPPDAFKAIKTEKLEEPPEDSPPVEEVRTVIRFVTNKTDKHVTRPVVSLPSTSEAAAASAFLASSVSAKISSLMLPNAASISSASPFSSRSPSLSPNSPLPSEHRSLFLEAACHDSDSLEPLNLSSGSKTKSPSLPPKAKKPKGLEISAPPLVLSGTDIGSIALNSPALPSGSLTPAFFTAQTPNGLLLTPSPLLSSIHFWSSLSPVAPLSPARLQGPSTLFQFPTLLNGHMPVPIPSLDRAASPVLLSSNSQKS
Outline: as §1

SPIB = SPIB (Homo sapiens, UniProt Q01892 1-262)
Outline: as §1

Chain of ELF1 (P32519 whole entry): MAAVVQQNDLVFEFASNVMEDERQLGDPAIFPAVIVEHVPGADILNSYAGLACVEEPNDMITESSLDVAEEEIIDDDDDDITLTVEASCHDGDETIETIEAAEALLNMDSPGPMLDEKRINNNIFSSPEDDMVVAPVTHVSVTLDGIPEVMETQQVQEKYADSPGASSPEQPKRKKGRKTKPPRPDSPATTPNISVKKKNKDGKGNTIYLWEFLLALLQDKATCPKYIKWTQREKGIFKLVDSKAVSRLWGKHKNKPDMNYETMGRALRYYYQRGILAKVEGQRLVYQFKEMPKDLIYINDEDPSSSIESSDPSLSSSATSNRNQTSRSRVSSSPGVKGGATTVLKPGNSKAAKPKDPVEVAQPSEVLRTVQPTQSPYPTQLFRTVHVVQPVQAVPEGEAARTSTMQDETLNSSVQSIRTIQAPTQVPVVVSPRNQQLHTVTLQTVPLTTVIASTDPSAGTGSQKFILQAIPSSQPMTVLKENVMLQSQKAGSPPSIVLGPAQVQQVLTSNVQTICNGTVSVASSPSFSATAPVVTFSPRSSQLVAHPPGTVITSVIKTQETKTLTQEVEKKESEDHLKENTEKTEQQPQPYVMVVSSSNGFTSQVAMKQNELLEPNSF
Chain of SPIB (Q01892 whole entry): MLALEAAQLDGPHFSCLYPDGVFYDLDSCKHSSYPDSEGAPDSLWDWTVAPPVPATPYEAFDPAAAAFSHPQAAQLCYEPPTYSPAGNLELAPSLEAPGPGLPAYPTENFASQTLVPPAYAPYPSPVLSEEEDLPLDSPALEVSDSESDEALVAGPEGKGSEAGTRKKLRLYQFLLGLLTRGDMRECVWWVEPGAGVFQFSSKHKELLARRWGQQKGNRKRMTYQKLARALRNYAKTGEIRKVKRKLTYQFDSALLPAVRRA

Sequence | binding signal (FLI1) | binding signal (ELK1) | binding signal (GABPA) | binding signal (ERG) | binding signal (ELF1) | binding signal (EHF) | binding signal (SPI1) | binding signal (ELK3) | binding signal (SPIB)
TTACTG | 1.11 fold enrichment (6-mer frequency, TF over GST control) | 1.12 fold enrichment (6-mer frequency, TF over GST control) | 1.08 fold enrichment (6-mer frequency, TF over GST control) | 1.14 fold enrichment (6-mer frequency, TF over GST control) | 1.09 fold enrichment (6-mer frequency, TF over GST control) | 1.18 fold enrichment (6-mer frequency, TF over GST control) | 1.05 fold enrichment (6-mer frequency, TF over GST control) | 1.03 fold enrichment (6-mer frequency, TF over GST control) | –
CGCTAG | 1.07 fold enrichment (6-mer frequency, TF over GST control) | 1.06 fold enrichment (6-mer frequency, TF over GST control) | 1.09 fold enrichment (6-mer frequency, TF over GST control) | 1.03 fold enrichment (6-mer frequency, TF over GST control) | 1.04 fold enrichment (6-mer frequency, TF over GST control) | 1.12 fold enrichment (6-mer frequency, TF over GST control) | 1.09 fold enrichment (6-mer frequency, TF over GST control) | 1.3 fold enrichment (6-mer frequency, TF over GST control) | –
AAGCAG | 1.1 fold enrichment (6-mer frequency, TF over GST control) | 1.14 fold enrichment (6-mer frequency, TF over GST control) | 1.13 fold enrichment (6-mer frequency, TF over GST control) | 1.11 fold enrichment (6-mer frequency, TF over GST control) | 1.12 fold enrichment (6-mer frequency, TF over GST control) | 1.12 fold enrichment (6-mer frequency, TF over GST control) | 1.24 fold enrichment (6-mer frequency, TF over GST control) | 1.23 fold enrichment (6-mer frequency, TF over GST control) | –
ACCCGA | 1.05 fold enrichment (6-mer frequency, TF over GST control) | 1.02 fold enrichment (6-mer frequency, TF over GST control) | 1.03 fold enrichment (6-mer frequency, TF over GST control) | 1.05 fold enrichment (6-mer frequency, TF over GST control) | 1.03 fold enrichment (6-mer frequency, TF over GST control) | 1.18 fold enrichment (6-mer frequency, TF over GST control) | – | – | 1.14 fold enrichment (6-mer frequency, TF over GST control)
AAGAAG | 1.05 fold enrichment (6-mer frequency, TF over GST control) | 1.09 fold enrichment (6-mer frequency, TF over GST control) | 1.01 fold enrichment (6-mer frequency, TF over GST control) | 1.06 fold enrichment (6-mer frequency, TF over GST control) | 1.05 fold enrichment (6-mer frequency, TF over GST control) | 1.07 fold enrichment (6-mer frequency, TF over GST control) | 1.13 fold enrichment (6-mer frequency, TF over GST control) | 1.05 fold enrichment (6-mer frequency, TF over GST control) | –
TACTGA | 1.03 fold enrichment (6-mer frequency, TF over GST control) | 1.08 fold enrichment (6-mer frequency, TF over GST control) | 1.06 fold enrichment (6-mer frequency, TF over GST control) | 1.03 fold enrichment (6-mer frequency, TF over GST control) | 1.13 fold enrichment (6-mer frequency, TF over GST control) | 1.13 fold enrichment (6-mer frequency, TF over GST control) | 1.02 fold enrichment (6-mer frequency, TF over GST control) | 1.09 fold enrichment (6-mer frequency, TF over GST control) | –
CCTTCG | 1.31 fold enrichment (6-mer frequency, TF over GST control) | 1.33 fold enrichment (6-mer frequency, TF over GST control) | 1.35 fold enrichment (6-mer frequency, TF over GST control) | 1.3 fold enrichment (6-mer frequency, TF over GST control) | 1.33 fold enrichment (6-mer frequency, TF over GST control) | 1.19 fold enrichment (6-mer frequency, TF over GST control) | 1.32 fold enrichment (6-mer frequency, TF over GST control) | 1.65 fold enrichment (6-mer frequency, TF over GST control) | 1.41 fold enrichment (6-mer frequency, TF over GST control)
CATGAA | 1.08 fold enrichment (6-mer frequency, TF over GST control) | 1.16 fold enrichment (6-mer frequency, TF over GST control) | 1.03 fold enrichment (6-mer frequency, TF over GST control) | 1.07 fold enrichment (6-mer frequency, TF over GST control) | 1.06 fold enrichment (6-mer frequency, TF over GST control) | 1.15 fold enrichment (6-mer frequency, TF over GST control) | 1.04 fold enrichment (6-mer frequency, TF over GST control) | 1.11 fold enrichment (6-mer frequency, TF over GST control) | –
TAGAAT | 1.1 fold enrichment (6-mer frequency, TF over GST control) | 1.06 fold enrichment (6-mer frequency, TF over GST control) | 1.03 fold enrichment (6-mer frequency, TF over GST control) | 1.03 fold enrichment (6-mer frequency, TF over GST control) | 1.1 fold enrichment (6-mer frequency, TF over GST control) | 1.01 fold enrichment (6-mer frequency, TF over GST control) | 1.15 fold enrichment (6-mer frequency, TF over GST control) | 1.15 fold enrichment (6-mer frequency, TF over GST control) | –
